Assay results taken from the supplement of paper PMC10011410.
± gives the standard deviation of the averaged measurements.

Tested on: AmpC beta-lactamase (E. coli)
Test: AmpC inhibition relative to DMSO; higher = more inhibition
Protocol: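 Aggregation counter-screen: inhibition of E. coli AmpC beta-lactamase (5 nM, nitrocefin substrate, 50 mM sodium phosphate pH 7.0, RT, 5 min) by KAT inhibitors at 4, 11, 33 and 100 uM, with or without 0.01% Triton X-100. Percent inhibition is relative to DMSO controls. Four technical replicates.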

[1] = 4 µM, detergent: 0.01% Triton X-100
[2] = 11 µM, detergent: 0.01% Triton X-100
[3] = 33 µM, detergent: 0.01% Triton X-100
[4] = 100 µM, detergent: 0.01% Triton X-100
[5] = 100 µM, detergent: no detergent

Row | Structure (SMILES) | AmpC inhibition [1] | AmpC inhibition (4 µM, detergent: no detergent) | AmpC inhibition [2] | AmpC inhibition (11 µM, detergent: no detergent) | AmpC inhibition [3] | AmpC inhibition (33 µM, detergent: no detergent) | AmpC inhibition [4] | AmpC inhibition [5]
1 | CCCCCCCCCCCC1=C(O)C(=O)C=C(O)C1=O | 8.62 ± 5.2% | -3.71 ± 8% | 2.92 ± 1.7% | 17.5 ± 8.6% | 3.12 ± 4.7% | 60.9 ± 17% | 5.91 ± 2.8% | 92.1 ± 5.4%
2 | CCCC1(c2ccccc2)NC(=O)N(CC(=O)N(C)Cc2c(F)cccc2Cl)C1=O (stereo not given) | 14.2 ± 2.9% | -1.7 ± 2% | 7.15 ± 9.5% | 11.6 ± 7.8% | 6.15 ± 7.3% | 5.75 ± 6.8% | 6.78 ± 1.8% | 3.79 ± 0.91%
3 | O=C1/C(=C/c2ccc(O)c(Br)c2)CCC/C1=C\c1ccc(O)c(Br)c1 | 4.59 ± 5% | 7.44 ± 6.5% | 9.28 ± 8.5% | 55.4 ± 9.9% | 5.98 ± 3.4% | 78.6 ± 1.3% | -4.62 ± 5.8% | 81.8 ± 1.7%
4 | COc1cc(/C=C/C(=O)CC(=O)/C=C/c2ccc(O)c(OC)c2)ccc1O | 10.4 ± 4.2% | 5.89 ± 9% | 5.4 ± 4.4% | 39.2 ± 7.2% | -1.8 ± 2.5% | 71.1 ± 12% | -2.46 ± 13% | 67.3 ± 7.6%
5 | COc1ccc(/C(Cl)=C(\C=O)c2ccc(OC)cc2)cc1 | 2.6 ± 2.4% | 17.8 ± 21% | 4.97 ± 1.2% | 3.2 ± 5.5% | 1.35 ± 3.3% | -9.16 ± 9.6% | -4.79 ± 8.1% | 1.57 ± 3.4%
